Data: PubChem BioAssay AID1346378 (National Center for Advancing Translational Sciences (NCATS), 2018)
In all, about 420,000 compounds went through this assay and about 540 (0.13%) were called active. Cut-off read from the data, not from the text of the source: active = activity change below about -50%; inconclusive = mostly about -30% to -49%; inactive = weaker than that. The entries come from a sample that favours actives as a whole.

Each compound was assayed against Phosphatidylinositol 4-kinase type 2-alpha (Homo sapiens) (UniProt Q9BTU6) (assay: qHTS for small molecular inhibitors of PI4K2A). Conditions: purified PI4K2A, ADP-Glo luminescence, 1 h; at 76.9 µM, hits give low values.
How it was run: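 ADP-Glo luminescence measured ADP generated by PI4K2A enzyme (4 ug/mL before mixing) with 1.2 mM PI substrate (pre-mix) and 300 microM ATP (pre-mix). Tris pH7.5 buffer with MgCl2, Triton X-100; 1 h reaction at ambient temperature.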
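Note: -100% = wells without enzyme as full effect.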

Sequence of Phosphatidylinositol 4-kinase type 2-alpha (Homo sapiens) (Q9BTU6 whole entry, looked up): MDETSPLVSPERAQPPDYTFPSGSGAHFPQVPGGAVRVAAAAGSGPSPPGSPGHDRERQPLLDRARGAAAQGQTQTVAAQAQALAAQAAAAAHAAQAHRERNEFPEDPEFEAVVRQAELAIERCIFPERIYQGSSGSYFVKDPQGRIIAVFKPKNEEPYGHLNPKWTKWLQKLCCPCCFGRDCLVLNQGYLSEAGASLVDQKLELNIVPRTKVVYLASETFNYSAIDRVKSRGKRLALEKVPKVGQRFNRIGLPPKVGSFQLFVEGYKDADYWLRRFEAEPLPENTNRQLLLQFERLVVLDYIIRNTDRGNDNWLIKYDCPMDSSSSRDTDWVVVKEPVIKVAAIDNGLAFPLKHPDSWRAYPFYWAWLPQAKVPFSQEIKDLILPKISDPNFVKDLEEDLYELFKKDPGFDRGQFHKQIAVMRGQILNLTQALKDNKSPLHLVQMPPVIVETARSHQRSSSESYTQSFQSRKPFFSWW

Q: With `COc1ccccc1N1CCN(C2C(=O)c3ccccc3N2C(C)=O)CC1` (stereo unspecified) as the compound, how does the activity change, negative = inhibition read?
A: Its activity change, negative = inhibition is 2.81% (inactive).

Q: Which activity change, negative = inhibition does the source give for `O=C(Oc1ccc(-c2nc(-c3ccccn3)no2)cc1)c1ccccc1` here?
A: The activity change, negative = inhibition was -59.2% (active).

Q: `CCC(C)Cn1c(O)cc2nn(-c3nc4ccccc4s3)c(=O)c-2c1C` (stereo unspecified) was tested. Which activity change, negative = inhibition did it give?
A: The activity change, negative = inhibition was -52% (active).

Q: With `CC1(C)O[C@@H]2[C@H](O1)[C@@H](CO)O[C@H]2n1c(N2CCCCC2)nc2c(N)ncnc21` as the compound, how does the activity change, negative = inhibition read?
A: The activity change, negative = inhibition was -54.5% (active).

Q: How did the activity change, negative = inhibition turn out when `COc1ccc(-c2cn3c(n2)sc2cc(C(=O)Nc4ccccc4F)ccc23)cc1` was run?
A: The activity change, negative = inhibition was -4.68% (inactive).

Q: Which activity change, negative = inhibition does the source give for `COc1ccc2c(c1)c(C(=O)N/N=C/c1cccs1)c(C)n2C` here?
A: Its activity change, negative = inhibition is -1.53% (inactive).

Q: For `Cc1ccc(NC(=O)Cn2cnc3nc4c(cc3c2=O)CCCC4)cc1Cl`, which activity change, negative = inhibition is on record?
A: The activity change, negative = inhibition was 2.6% (inactive).

Q: With `COC(=O)c1nc(Cl)c(Cl)nc1N` as the compound, how does the activity change, negative = inhibition read?
A: Its activity change, negative = inhibition is 2.02% (inactive).

Q: Which activity change, negative = inhibition does the source give for `COC(=O)c1ccccc1NC(=O)c1cc(-c2ccccc2O)no1` here?
A: Its activity change, negative = inhibition is -2.41% (inactive).

Q: With `O=C(CSc1nnc(-c2ccccc2F)o1)Nc1cccc(C(F)(F)F)c1` as the compound, how does the activity change, negative = inhibition read?
A: The activity change, negative = inhibition was 2.53% (inactive).

Q: For `CCOc1ccc(NS(=O)(=O)c2ccc(N)cc2)nn1`, which activity change, negative = inhibition is on record?
A: The activity change, negative = inhibition was -1.1% (inactive).

Q: With `COCCCN1CCC(NC(=O)c2cc(Cl)c(N)c3c2OCC3)CC1` as the compound, how does the activity change, negative = inhibition read?
A: Its activity change, negative = inhibition is -0.718% (inactive).

Q: With `CCOC(=O)c1c(C)[nH]c(C)c1S(=O)(=O)NCC(=O)NCc1cccc(C)c1` as the compound, how does the activity change, negative = inhibition read?
A: Its activity change, negative = inhibition is -4.08% (inactive).

Q: How did the activity change, negative = inhibition turn out when `CCOC(=O)c1cc2c(=O)n3ccccc3nc2n(CCCOC)c1=NC(=O)C(C)(C)Oc1ccc(Cl)cc1` was run?
A: Its activity change, negative = inhibition is -2.85% (inactive).

Q: Which activity change, negative = inhibition does the source give for `O=c1cc(-c2ccccc2)[nH]c2nc(Cl)ccc12` here?
A: Its activity change, negative = inhibition is 3.68% (inactive).

Q: Which activity change, negative = inhibition does the source give for `CCOC(=O)c1[nH]c(C)c(CCC(=O)N2CCN(c3ccccc3)CC2)c1C` here?
A: Its activity change, negative = inhibition is -2.94% (inactive).

Q: For `COc1cc(C(=O)OC2CCOC2=O)c([N+](=O)[O-])cc1OC` (stereo unspecified), which activity change, negative = inhibition is on record?
A: Its activity change, negative = inhibition is 0.815% (inactive).

Q: How did the activity change, negative = inhibition turn out when `CCOC(=O)c1ccc(-c2ccc(/C=C(\C#N)C(=O)Nc3ccc(OCC)cc3)o2)cc1` was run?
A: Its activity change, negative = inhibition is -0.67% (inactive).

Q: How did the activity change, negative = inhibition turn out when `CCN(CCCNC(=O)c1ccc(Sc2ccc(C)cc2)c(NC(C)=O)c1)c1cccc(C)c1` was run?
A: Its activity change, negative = inhibition is 2.25% (inactive).

Q: With `CCOC(=O)c1cc2c(=O)n3ccccc3nc2n(Cc2ccco2)c1=NC(=O)c1ccc(F)cc1` as the compound, how does the activity change, negative = inhibition read?
A: Its activity change, negative = inhibition is -8.37% (inactive).

Q: For `Cc1cc2oc(C(=O)N(Cc3ccc(Cl)cc3)Cc3ccco3)c(C)c2cc1Cl`, which activity change, negative = inhibition is on record?
A: The activity change, negative = inhibition was -5.36% (inactive).

Q: Which activity change, negative = inhibition does the source give for `O=C(COC(=O)c1ccccc1)c1ccc2c(c1)OCCO2` here?
A: Its activity change, negative = inhibition is -52.5% (active).

Q: For `CO[C@H]1C=CO[C@@]2(C)Oc3c(C)c(O)c4c(O)c(c(/C=N/N5CCN(C)CC5)c(O)c4c3C2=O)NC(=O)/C(C)=C\C=C[C@H](C)[C@H](O)[C@@H](C)[C@@H](O)[C@@H](C)[C@H](OC(C)=O)[C@@H]1C`, which activity change, negative = inhibition is on record?
A: Its activity change, negative = inhibition is -8.76% (inactive).

Q: Which activity change, negative = inhibition does the source give for `CCC1=Nc2cc(C(=O)NCC(C)c3ccccc3)ccc2Sc2ccc(C)cc21` (stereo unspecified) here?
A: Its activity change, negative = inhibition is -0.814% (inactive).

Q: Which activity change, negative = inhibition does the source give for `CCCc1c2oc(C(=O)O)cc(=O)c2cc2c(=O)cc(C(=O)O)n(CC)c12` here?
A: The activity change, negative = inhibition was 0.586% (inactive).

Q: `COc1ccc(OCCn2cc(C(=O)C3CCCCC3)c3ccccc32)cc1` was tested. Which activity change, negative = inhibition did it give?
A: The activity change, negative = inhibition was -0.826% (inactive).

Q: With `CC(C)(C)c1ccc(C(=O)NCC(c2ccc(Cl)cc2)N2CCOCC2)cc1` (stereo unspecified) as the compound, how does the activity change, negative = inhibition read?
A: Its activity change, negative = inhibition is 1.67% (inactive).

Q: `Nc1c(C(=O)O)cnn1-c1ccccc1` was tested. Which activity change, negative = inhibition did it give?
A: Its activity change, negative = inhibition is -60.3% (active).

Q: With `CCCCOc1ccc(C(=O)Nc2cccc(-c3nc4ccccc4o3)c2C)cc1` as the compound, how does the activity change, negative = inhibition read?
A: The activity change, negative = inhibition was -4.4% (inactive).

Q: How did the activity change, negative = inhibition turn out when `CCOCCn1ccc2c(OCC(=O)NCc3ccc(C)cc3)cccc2c1=O` was run?
A: Its activity change, negative = inhibition is -5.41% (inactive).

Q: For `CCN1CCN(CCCNC(=O)c2ccc3c(c2)sc2nc(-c4ccc(OC)cc4)cn23)CC1`, which activity change, negative = inhibition is on record?
A: Its activity change, negative = inhibition is -72.4% (active).

Q: With `O=C1/C(=C\c2ccc([N+](=O)[O-])cc2)CS(=O)(=O)C/C1=C/c1ccc([N+](=O)[O-])cc1` as the compound, how does the activity change, negative = inhibition read?
A: Its activity change, negative = inhibition is -53% (active).

Q: For `Cc1ccc(Cc2c(-c3ccco3)nc3ccc(Cl)cn23)cc1`, which activity change, negative = inhibition is on record?
A: The activity change, negative = inhibition was -30% (inactive).

Q: Which activity change, negative = inhibition does the source give for `COc1ccc(Cl)cc1NC(=O)CSc1nc(=O)[nH]c2c1CCCC2` here?
A: Its activity change, negative = inhibition is 3.81% (inactive).

Q: Which activity change, negative = inhibition does the source give for `COC(=O)CN1C(=O)CSc2ccc(S(=O)(=O)Nc3cc(C)ccc3C)cc21` here?
A: Its activity change, negative = inhibition is -1.14% (inactive).

Q: Which activity change, negative = inhibition does the source give for `COc1cc(C(=O)N2CCN(c3ccc(Nc4ccc(C)cc4)nn3)CC2)cc(OC)c1OC` here?
A: Its activity change, negative = inhibition is 1.58% (inactive).

Q: `c1ccc(Cc2c(-c3ccco3)nc3c4ccccc4ccn23)cc1` was tested. Which activity change, negative = inhibition did it give?
A: The activity change, negative = inhibition was -13.4% (inactive).

Q: With `Cc1ccccc1OCc1nc2c3cnn(-c4ccccc4F)c3ncn2n1` as the compound, how does the activity change, negative = inhibition read?
A: The activity change, negative = inhibition was -3.76% (inactive).

Q: `C[C@@H]1CCC[C@H](C)N1CCCC(O)(c1ccccc1)c1ccccn1` (stereo partly specified) was tested. Which activity change, negative = inhibition did it give?
A: Its activity change, negative = inhibition is -1.64% (inactive).

Q: How did the activity change, negative = inhibition turn out when `CS(=O)(=O)N1CCc2cc(C(=O)Nc3ccccc3)ccc21` was run?
A: The activity change, negative = inhibition was -7.3% (inactive).

Q: With `CCN1CCN(C(=O)N[C@@H](C(=O)N[C@@H]2C(=O)N3[C@@H]2SC(C)(C)[C@H]3C(=O)O)c2ccccc2)C(=O)C1=O` as the compound, how does the activity change, negative = inhibition read?
A: Its activity change, negative = inhibition is 2.58% (inactive).

Q: For `CCCCCn1c(=O)[nH]c2cc(C(=O)NCCN(C)CCCC)ccc2c1=O`, which activity change, negative = inhibition is on record?
A: Its activity change, negative = inhibition is 3.6% (inactive).

Q: Which activity change, negative = inhibition does the source give for `O=C1Cc2cc(S(=O)(=O)Nc3ccc(OC(F)(F)F)cc3)cc3c2N1CCC3` here?
A: Its activity change, negative = inhibition is -2.44% (inactive).

Q: For `Cc1ccc(C(=O)Nc2ccccc2F)cc1S(=O)(=O)N1CCOCC1`, which activity change, negative = inhibition is on record?
A: The activity change, negative = inhibition was -6.24% (inactive).

Q: For `CCOc1ccc(NC(=O)CSc2c3c(nc4ccccc24)CCCC3)cc1`, which activity change, negative = inhibition is on record?
A: Its activity change, negative = inhibition is -3.16% (inactive).

Q: Which activity change, negative = inhibition does the source give for `COc1cccc(C(=O)c2cc3ccc(O)cc3oc2=O)c1` here?
A: Its activity change, negative = inhibition is -61.7% (active).

Q: Which activity change, negative = inhibition does the source give for `O=C(O)/C(=C/c1c(C(=O)O)[nH]c2cc(Cl)cc(Cl)c12)c1ccccc1` here?
A: The activity change, negative = inhibition was -3.01% (inactive).

Q: For `Cc1ccc(CCNC(=O)c2ccc3c(c2)N(Cc2cc(C)ccc2C)C(=O)c2ccccc2S3=O)cc1` (stereo unspecified), which activity change, negative = inhibition is on record?
A: Its activity change, negative = inhibition is 3.89% (inactive).

Q: `CCCn1c2ccccc2c2cnn(CC(=O)N(CC)c3cc(C)ccc3C)c(=O)c21` was tested. Which activity change, negative = inhibition did it give?
A: The activity change, negative = inhibition was -0.786% (inactive).

Q: With `Cc1ccccc1NC(=O)c1cc2c([nH]c1=O)CC(C)(C)CC2=O` as the compound, how does the activity change, negative = inhibition read?
A: The activity change, negative = inhibition was -0.508% (inactive).

Q: `CCCCOc1ccc(CNC(=O)c2ccc3c(c2)N(C)C(=O)C2CCCCN32)cc1` (stereo unspecified) was tested. Which activity change, negative = inhibition did it give?
A: Its activity change, negative = inhibition is 1.06% (inactive).

Q: For `Cc1ccc(Cl)cc1NC(=O)C(C)n1nnc2sc(-c3ccccc3)cc2c1=O` (stereo unspecified), which activity change, negative = inhibition is on record?
A: Its activity change, negative = inhibition is 3.33% (inactive).

Q: Which activity change, negative = inhibition does the source give for `CCc1ccccc1NC(=O)Cc1ccc(NC(=O)N2CCCCc3ccccc32)cc1` here?
A: The activity change, negative = inhibition was -0.392% (inactive).

Q: With `Cc1oc2ncnc(N3CCOCC3)c2c1C(=O)NCCc1ccccc1` as the compound, how does the activity change, negative = inhibition read?
A: The activity change, negative = inhibition was 5.54% (inactive).

Q: Which activity change, negative = inhibition does the source give for `Cc1cccc(-c2nnc(SCC(=O)N3CCCc4ccccc43)o2)c1` here?
A: The activity change, negative = inhibition was 1.17% (inactive).

Q: With `COc1ccc(CCNC(=O)CCCn2c(=O)c3ccccc3n(Cc3ccc(F)cc3Cl)c2=O)cc1OC` as the compound, how does the activity change, negative = inhibition read?
A: Its activity change, negative = inhibition is 1.26% (inactive).
